The test system of assay [1] is Zika virus NS2B-NS3 protease (linked construct). In words: Confirmatory screen NINDS AMC qHTS for Zika virus inhibitors (AID 1347152). Note: potency is the fitted concentration of half-maximal effect; nearly all actives have a fitted effect of over 70% in size. Put shortly:
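Enzyme (1 nM, linked construct) was preincubated with compound for 15 minutes at room temperature in 10 mM Tris-HCl pH 8.0 with 0.01% Tween 20. Bz-Nle-Lys-Arg-Arg-AMC was then added to 10 microM, and AMC fluorescence was recorded immediately and after 15 minutes.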
Background: Quantitative high-throughput screening tests each substance at several concentrations.

For assay [2], the system named is Zika virus NS2B-NS3 protease (unlinked complex). Kind of assay: Confirmatory screen GU AMC qHTS for Zika virus inhibitors (AID 1347153).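 Note: enzyme at 25 nM with substrate at 10 µM below its Km of 18.3 µM; potency is the fitted concentration of half-maximal effect; nearly all actives have a fitted effect of over 70% in size.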 Put shortly: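 Compounds were preincubated 15 min at room temperature with 25 nM noncovalent NS2B-NS3 protease at pH 8.0; AMC substrate added at 10 microM and 15-min fluorescence gain (340/450 nm) converted to percent inhibition, fitted 4-parameter.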

Assay [3] is described as follows: Confirmatory screen GU Rhodamine qHTS for Zika virus inhibitors qHTS (AID 1347157).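 For activity change, negative = inhibition: plate controls were no-inhibitor wells for no effect and no-enzyme wells for full effect.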 Note: nearly all actives have a fitted effect of over 70% in size. Note: potency is the fitted concentration of half-maximal effect. The gist of the method:
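A qHTS format was used, with compound concentrations ranging up to 114 microM. Each compound was preincubated with 25 nM NS2B-NS3 protease, and the substrate was then added at 1.5 microM. Curves were fitted with a 4-parameter Hill model.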

Assay [4] concerns Zika virus NS2B-NS3 protease (unlinked complex). Kind of assay: Primary screen GU Rhodamine qHTS for Zika virus inhibitors: Unlinked NS2B-NS3 protease assay (AID 1347159). For activity change, negative = inhibition: % is set by controls: 0 for no effect and ±100 for the full control effect. Note: nearly all actives have a fitted effect of over 60% in size. Note: potency is the fitted concentration of half-maximal effect. Put shortly:
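Percent inhibition derives from the 15-min fluorescence change (ex 480, em 540 nm), normalized to no-enzyme and no-inhibitor wells. Reactions contained 25 nM NS2B-NS3 complex and 1.5 microM substrate in 10 mM Tris-HCl pH 8.0.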

The subject of assay [5] is Zika virus NS2B-NS3 protease (linked construct). In words: Primary screen NINDS Rhodamine qHTS for Zika virus inhibitors (AID 1347160). Note: potency is the fitted concentration of half-maximal effect; nearly all actives have a fitted effect of over 55% in size. Put shortly: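 In 10 mM Tris-HCl pH 8.0 containing 0.01% Tween 20, linked NS2B-NS3 protease (25 nM final) is exposed to test compounds for 15 min. Cleavage of 1.5 microM Rhodamine110 substrate is tracked by fluorescence over 15 min.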

Assay [6] in a line: Confirmatory screen NINDS Rhodamine qHTS for Zika virus inhibitors (AID 1347161).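 For activity change, negative = inhibition: purified Zika NS2B-NS3 protease with linked NS2B cofactor domain and Rhodamine110 peptide substrate; series mostly up to about 110 µM; plate controls were no-inhibitor control for no effect and no-enzyme control for full effect.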 Note: nearly all actives have a fitted effect of over 60% in size. Note: potency is the fitted concentration of half-maximal effect. The gist of the method: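 qHTS dose-response: 25 nM linked protease, pH 8.0 Tris/Tween buffer, cpd titration, 15 min RT preinc, 1.5 microM Rhod110 peptide, 15 min reaction (~15% conversion), Ex480/Em540; 4-parameter Hill fit.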
The test system of assay [7] is Zika virus NS2B-NS3 protease (linked). In words: 384 well plate NINDS AMC confirmatory qHTS for Zika virus inhibitors (AID 1347163).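 For activity change, negative = inhibition: linked protease at 5 30 or 60 nM final depending on run; fluorescence of AMC released from Ac-VKTGKR-AMC peptide cleaved by the protease; top concentration of the series differs between compounds; 0% = no-inhibitor control and -100% = no-enzyme control.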 Note: nearly all actives have a fitted effect of over 50% in size. Note: potency is the fitted concentration of half-maximal effect. Put shortly:
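Linked protease 5/30/60 nM final; cpds up to 1 mM final, ~15 min preinc. Substrate Ac-VKTGKR-AMC 30 microM final. RT, dark, 25 min; FI ex 355/em 460; normalized to no-enzyme/no-inhibitor ctrls.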

Assay [8] deals with Zika virus NS2B-NS3 protease (linked construct). In words: 384 well plate NINDS Rhodamine confirmatory qHTS for Zika virus inhibitors (AID 1347164).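 For activity change, negative = inhibition: top concentration of the series differs between compounds; plate controls were no-inhibitor control for no effect and no-enzyme control for full effect.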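 Note: fluorescence from protease cleavage of Ac-LKRR-rhodamine 110 substrate; nearly all actives have a fitted effect of over 65% in size.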 Note: potency is the fitted concentration of half-maximal effect. Put shortly:
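Enzyme (final 5/30/60 nM) + cpd (DMSO), ~15 min; add Ac-LKRR-Rd 10 microM final; 25 min RT, dark; FI ex 485/em 538; normalized to no-enzyme, no-inhibitor ctrls; aprotinin intraplate ctrl.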

Assay [9] can be described thus: Vero cells viability qHTS for Zika virus inhibitors (AID 1347167). Note: % is set by controls: 0 for no effect and ±100 for the full control effect. Put shortly:
(§1)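 Compounds were tested in concentration series on cells grown in DMEM containing 4% FBS. After 24 to 48 hours, cellular ATP was measured by luminescence with CellTiter Glo.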

The nature of assay [10]: HepG2 cells viability qHTS for Zika virus inhibitors (AID 1347168). Note: % is set by controls: 0 for no effect and ±100 for the full control effect. The gist of the method: as §1
Assay [11] in a line: ZIKV-mCherry secondary qHTS for Zika virus inhibitors (AID 1347158). Note: potency is the fitted concentration of half-maximal effect. The gist of the method:
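Vero cells, 5,000/well, plated overnight at 37 °C, then compound added and infected with recombinant ZIKV-mCherry at MOI 1 for 48-72 h. PFA-fixed, Hoechst nuclear stain, high-content imaging; cells with mCherry intensity above 450 RFU scored infected, reported as percent infection.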

A short description of assay [12]: Tertiary RLuc qRT-PCR qHTS assay for Zika virus inhibitors (AID 1347169). Note: top concentration of the series differs between compounds; % is set by controls: 0 for no effect and ±100 for the full control effect; nearly all actives have a fitted effect of over 55% in size. Put shortly:
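Vero, 1,000 cells/well, o/n 37 C; cpd pinned in DMSO; ZIKV-RLuc Cambodian, MOI 1-2, 48-72 h 37 C; live-cell RLuc substrate, lum read at 1-1.5 h.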
(In general: In qPCR the cycle at which signal appears reflects the starting amount.)

Results filed as inconclusive are left out. A number with no mark means an inactive call. Active and inactive are the calls of the source. Calls come from the whole dose curve; as a rule, active = well fitted curve in the direction sought with a large enough effect; inconclusive = small, poorly fitted or top-dose-only effect, or another doubt; inactive = no such curve, though single readings can be large; an effect the other way counts as inactive or inconclusive. Where a SMILES comes first, the peptide text is derived from it.

Turning to `Cc1ccc2[nH]c(=O)c(C3=NN(C(=O)CCC(=O)O)C(c4ccc(Br)cc4)C3)c(-c3ccccc3)c2c1` (configuration not stated), the Potency is 44.1 µM (active) in [1]; 49.4 µM (active) in assay [2]; 3.93 µM (active) in assay [3]; 6.31 µM (active) in assay [4]; 3.16 µM (active) in assay [5]; 3.93 µM (active) in [6]. The Potency entry in [7] and in assay [8] was “inactive” each time. Also, the compound was called inactive in [9] and in assay [10].
In the case of `COc1cnc(-c2ccc(Cn3c(CC(C)(C)C(=O)O)c(SC(C)(C)C)c4cc(OC[C@@H]5Cc6ccccc6N5C(C)=O)ccc43)cc2)nc1`, the Potency is 12.2 µM (active) in assay [1]; 1.53 µM (active) in [3]; 10 µM (active) in assay [11]; 3.98 µM (active) in [4]; 2.43 µM (active) in assay [6]; 0.631 µM (active) in [7]. Besides, in assay [8], the Potency is 1.78 µM (active). For the same compound, the outcome in assay [9] and in [10] was inactive.
As for `C=C1C(OC(C)=O)C(=O)C2C(C)(C)C(O)CCC2(C)C1CC(OC(C)=O)/C(C)=C/COC(C)=O` (configuration not stated), the Potency entry in assay [4] is “inactive”.
Regarding `NC(=O)[C@H](Cc1ccccc1)NC(=O)[C@H](CCCN=C(N)N)NC(=O)C12CC3CC(CC(C3)C1)C2`, the activity change, negative = inhibition in assay [4] was -7.71% [at 19.1 µM].
`C[C@@H]1O[C@@H](O[C@H]2[C@H](O[C@H]3[C@H](O[C@H]4CC[C@@]5(C)C(CC[C@]6(C)C5CC=C5[C@@H]7CC(C)(C)C[C@@H](O)[C@]7(C)CC[C@]56C)[C@@]4(C)CO)O[C@H](C(=O)O)[C@@H](O)[C@@H]3O)O[C@H](CO)[C@H](O)[C@@H]2O)[C@H](O)[C@H](O)[C@H]1O` (some centres not stated): the Potency entry in assay [4] is “inactive”.
Take `C[C@@]1(O)[C@H](O)[C@@H](CO)O[C@H]1n1cnc2c(=O)[nH]c(N)nc21`: in [4], the Potency result was “inactive”.
As for `CC(C)=CCC[C@@](C)(O)[C@H]1CC[C@]2(C)[C@@H]1[C@H](O)CC1[C@@]3(C)CC[C@H](O[C@@H]4O[C@H](CO)[C@@H](O)[C@H](O)[C@H]4O[C@@H]4O[C@H](CO)[C@@H](O)[C@H](O)[C@H]4O)C(C)(C)[C@@H]3CC[C@]12C` (some centres not stated), the Potency is 14.7 µM (active) in assay [3] and 16.5 µM (active) in [6]. Further, the Potency result in assay [4] and in assay [12] was “inactive” in each case.
With `O=C(N[C@H](Cc1ccccc1)C(=O)O)c1sc2cc(F)ccc2c1Cl`, the Potency in assay [4] was 39.8 µM (active).
For the compound `COC(=O)C(CC1CCCC1)c1ccc(S(C)(=O)=O)cc1` (configuration not stated), the Potency result in assay [4] is “inactive”.
On to `CC(=O)NC(Cc1c[nH]c2ccccc(=O)c12)C(=O)O` (configuration not stated), for which the Potency in assay [4] is 22.4 µM (active).
For `Fc1cccc(CN(C2=NCCN2)c2c(Cl)cccc2Cl)c1`, the Potency entry in assay [4] was “inactive”.
Consider `CC1CCC2(C)CCC3(C)C(=CCC4C5(C)CCC(O)C(C)(C(=O)O)C5CCC43C)C2C1C` (configuration not stated), for which the Potency in assay [4] is 8.91 µM (active).
In the case of `COC(=O)C1=CO[C@@H](O[C@@H]2O[C@H](CO)[C@@H](O)[C@H](O)[C@H]2O)[C@H]2[C@@H]1[C@H](O)[C@H](O)[C@]2(C)O`, the Potency result in assay [4] was “inactive”.
Same read-out and setting: the same measure for `CC(C)=C1CC2C(CCC2(C)O)C(C)(O)CC1=O` (configuration not stated): “inactive”; for `CCCC(=O)Nc1cccc(NC(=O)c2ccccc2Br)c1`: “inactive”; for `COC(=O)C1=C[C@@H](O)[C@@H](O)[C@H](O[C@@H]2O[C@H](CO)[C@@H](O)[C@H](O)[C@H]2OC(=O)/C=C/c2ccccc2)C1`: “inactive”.
Take `CC(C)=CCc1cc(O[C@@H]2O[C@H](CO[C@@H]3OC[C@](O)(CO)[C@H]3O)[C@@H](O)[C@H](O)[C@H]2O)ccc1O`: in assay [4], the Potency entry is “inactive”.
For `O=C(NCC(=O)N1CCCC1)Nc1ccc2ccccc2c1`, in [4], the Potency entry was “inactive”.
On the same count and under the same terms, the same measure for `COc1cccc(CN(C(=O)CC(C)(C)C)C2CC(C(=O)N3CCNCC3)N(Cc3ccc4c(c3)OCO4)C2)c1` (configuration not stated): “inactive”.
Regarding `CSCC[C@H](NC(=O)[C@H](CO)NC(=O)[C@H](CCC(=O)O)NC(C)=O)C(=O)N[C@H](C=O)CC(=O)O` (Ac-ESMD-aldehyde), the figures for the activity change, negative = inhibition in assay [3], in [6] and in assay [12] were 8.12% [at 22 µM], 12.5% [at 22.2 µM] and -0.374% [at 5.25 µM], respectively.
As to `CC1CC=C2C1CC1(O)C(=O)CC2(C)C1(C)CO` (configuration not stated), the Potency in assay [4] was 35.5 µM (active).
On to `O=C(O)CC/C=C\C[C@H]1CO[C@@H](c2ccccc2Cl)O[C@H]1c1ccccc1O`, for which the results for the Potency in assay [3] and in assay [6] were 31.2 µM (active) and 44.1 µM (active), respectively. In addition, the Potency entry in [4] and in [12] was “inactive” each time.
On to `Cc1cc(O[C@@H]2O[C@H](COC(=O)CC(=O)O)[C@@H](O)[C@H](O)[C@H]2O)c(C(C)C)cc1O`, for which the Potency entry in assay [4] was “inactive”.
Turning to `C=Cc1ccc(O[C@@H]2O[C@H](CO[C@@H]3O[C@@H](C)[C@H](O)[C@@H](O)[C@H]3O)[C@@H](O)[C@H](O)[C@H]2O)cc1`, the Potency result in assay [4] is “inactive”.
Same read-out and setting: the same measure for `COC(=O)[C@]1(C)CCC[C@@]2(C)C(=O)CC[C@H]3C(=O)C=C(CC[C@@H]21)C3O` (some centres not stated): “inactive”; for `FC(F)(F)Oc1ccc(-c2ccc3nnc(C(F)(F)F)n3c2)cc1`: “inactive”.
In the case of `CC(C)C1CCC(C(=O)N[C@@H](Cc2ccccc2)C(=O)O)CC1` (some centres not stated), in assay [4], the Potency was 31.6 µM (active).

For the origin of these results see PubChem BioAssay (NCATS).
